Marburg entry: qHTS for Inhibitors of binding or entry into cells for Marburg Virus; Marburg virus pseudotype entry/binding inhibition, cell-based; Potency, µM (top dose mostly 49.2 µM), without a hit: at the top dose activity change, negative = inhibition, hits mostly inhibitors; hit rate 6.5% among 18,000; AID 720532, 2013
Lassa entry: qHTS for Inhibitors of binding or entry into cells for Lassa Virus; Lassa virus pseudotyped entry inhibition, cell-based qHTS; Potency, µM (highest dose often 49.2 µM), for the others: at the top dose activity change, negative = inhibition, hits mostly inhibitors; hit rate 4.1% among 18,000; AID 720533, 2013
* hit, by the source's call; ? = inconclusive; · = no result given; ! = not confirmed by another sample; [ ] = dose if it differs, or a comment. This is a sample that favours compounds with a hit; in the whole collection about 8% have one here. Calls come from the whole dose curve; tested in HEK293 cells. % is set by controls: 0 for no effect and ±100 for the full control effect; potency is the fitted concentration of half-maximal effect.

SMILES	Marburg entry	Lassa entry
COC(=O)C1C[C@@]23C(=NN=C(SC)C2N(C)c2ccc(OC)cc23)N1C(C)=O (stereo not given in full)	-33.2%[8.59 µM]	·
CC(=O)N[C@@H](CSC/C=C(\C)CCC=C(C)C)C(=O)O	17.1%	4.2%
COC(C)(C)CCCC(C)C/C=C/C(C)=C/C(=O)OC(C)C (stereo not given)	15.5%	14.1µM*!
C=C(C)C(=O)C=CC=Cc1ccccc1	-87.0%[8.59 µM]	·
C[C@]12C[C@@](C)(C=C1C=Cc1ccc(F)cc1)C(=O)C[C@H]2c1ccc(F)cc1	4.7%[8.59 µM]	·
COc1cc(OC)c(OC)cc1CN1CCCC(c2nc(C)ncc2-c2ccc(F)cc2)C1 (stereo not given)	11.2µM*	-13.2%
COc1cc(=O)n2c(c1C(=O)N(C)Cc1nonc1C)CCN(Cc1c(F)cccc1F)CC2	-14.3%	11.2µM*
CON=C1C[C@]2(C[C@@H]3C[C@@H](C/C=C(\C)C[C@@H](C)/C=C/C=C4\CO[C@@H]5[C@H](O)C(C)=C[C@@H](C(=O)O3)[C@]45O)O2)O[C@H](/C(C)=C/C(C)C)[C@H]1C	28.2µM*	31.6µM*
COC(=O)C1=C(C)N(Cc2ccccc2)C(=S)NC1c1ccccc1 (stereo not given)	5.8%[8.59 µM]	0.1%[8.59 µM]
Cc1ccc2c(Cl)cc(Cl)c(O)c2n1	6.31µM*!	?
Cc1ccc(O[C@@H]2[C@H](O)CO[C@H]2C=CC#Cc2ccc(C(C)(C)C)cc2)cc1	-34.7%[8.59 µM]	·
COc1ccc(/C=C/C(=O)c2ccc(O)cc2O)cc1	4.0%	11.1%
c1csc(C2(N3CCCCC3)CCCCC2)c1	-9.6%	-2.2%
CCCC[C@]12Cc3cc(C#N)ccc3[C@H](O1)c1c(c3ccccc3oc1=O)O2	-8.1%[8.59 µM]	6.7%[8.59 µM]
CNC[C@H](O)c1ccc(O)c(O)c1	7.94µM*!	?
CC(C)C[C@H](NC(=O)[C@H](CCc1ccccc1)NC(=O)CN1CCOCC1)C(=O)N[C@@H](Cc1ccccc1)C(=O)N[C@@H](CC(C)C)C(=O)[C@@]1(C)CO1	?	11.2µM*
CCOC(=O)C1=C(N)Oc2ccc(Br)cc2[C@@H]1[C@@H](C#N)C(=O)OCC	24.3%	20µM*
NC(=O)c1cccc(Nc2nccc(Nc3cccc4[nH]ncc34)n2)c1	?	-16.0%
Cc1cccc2nc(CNC(=O)CN3Cc4cc(Cl)ccc4OC(C)C3)cn12 (stereo not given)	?	-16.1%
COC(=O)C1=C(C(=O)OC)[C@@H]2N(C)c3ccccc3[C@@]23CCC(=O)N(Cc2cc(OC)c(OC)c(OC)c2)C3=N1	-11.8%[8.59 µM]	-13.1%[8.59 µM]
CC1(C)C(=O)NC2=C1C(=O)C(=O)c1ccccc12	3.98µM*	12.6µM*
CC[C@@H](O)C(C[C@@H](C)N(C)C)(c1ccccc1)c1ccccc1	12.6µM*	?
CC(=O)c1ccc(-c2c(C)cc3oc(=O)cc(-c4ccccc4)c3c2C)cc1	-17.9%	?
CCCCCC(=O)N1C[C@@H](O)[C@H](n2cc(COC(=O)c3ccccc3)nn2)C[C@H]1c1ccc(Cl)cc1	?	-17.7%
CN1CCCC[C@@H]1CCN1c2ccccc2Sc2ccc(S(C)=O)cc21 (stereo not given in full)	?	-0.1%[17.8 µM]
SMILES	Marburg entry	Lassa entry
COc1ccc2c(c1)OC(C)CN(CCNC(=O)c1csc(-c3cccs3)n1)C2 (stereo not given)	-17.4%	-21.0%
CC(C)ON(CC(=O)NO)S(=O)(=O)c1ccc(-c2ccccc2)cc1	13.4%	-25.6%
CC(C)Cc1cc(C(=O)NCC2Cc3cc(F)cc(-c4ccccn4)c3O2)no1 (stereo not given)	-28.2%	-1.2%
CN1C[C@H](CNC(=O)OCc2ccccc2)C[C@@H]2c3cccc4c3c(cn4C)C[C@H]21	14.1µM*!	?
COC(=O)[C@@H]1CC23C(=NC(c4ccc([N+](=O)[O-])cc4)=C(C(F)(F)F)[C@@H]2N(C)c2ccccc23)N1C(C)=O (stereo not given in full)	8.4%[8.59 µM]	-21.9%[8.59 µM]
COCOCCn1cc(CN2CCS(=O)(=O)N(Cc3ccc(-c4ccccc4)cc3)C(C)C2=O)nn1 (stereo not given)	9.7%	-6.5%
OC[C@H]1OC([S-])[C@H](O)[C@@H](O)[C@@H]1O.[Au+] (stereo not given in full)	14.8%	1.9%
O[C@H]1CN(Cc2cccs2)[C@@H](c2ccccc2)C[C@H]1n1cc(-c2ccc(F)cc2)nn1	-27.6%	-13.6%
CN1[C@@H]2CC[C@H]1CC(OC(c1ccccc1)c1ccccc1)C2 (stereo not given in full)	12.6µM*	14.1µM*
C=CCO[C@@H]1C=C[C@@H](c2ccccc2)O[C@@H]1COC	18.3%[8.59 µM]	3.6%[8.59 µM]
CN1CCN(C(c2ccccc2)c2ccccc2)CC1	11.2µM*!	11.2µM*!
CCC[C@H]1CN(Cc2ccccc2)C(=O)[C@H]1CC(=O)NC	19.9%	14.5%
CN(C)CCC(c1ccc(Br)cc1)c1ccccn1 (stereo not given)	10µM*	-4.7%
Oc1ccc2c3c1O[C@H]1c4oc5ccccc5c4C[C@]4(O)[C@H](C2)N(CC2CC2)CC[C@@]314	28.2µM*	28.2µM*
CCCCCCCCCCC1=C(C)C(=O)C(OC)=C(OC)C1=O	-4.8%	-9.3%
CC(C)OC(=O)[C@H](C)NC(=O)N1CCc2nc(-c3ccccc3)c3c(c2C1)CO[C@@H](C)C3	-2.4%[8.59 µM]	-8.5%[8.59 µM]
O=C(O)COCCN1CCN(C(c2ccccc2)c2ccc(Cl)cc2)CC1 (stereo not given)	6.6%	1.9%
C=CCNC(=O)[C@H]1C=C(OC)C(=O)C[C@H]2c3ccccc3C[C@]12C	-22.5%[8.59 µM]	4.0%[8.59 µM]
C=C1C(=O)OC2CC1C(OC(C)=O)CC(C)=CCCC(C)=CCC[C@@]2(C)O (stereo not given in full)	15.8µM*	11.2µM*
COc1ccc(O[C@H]2C=C[C@@H](c3ccccc3)O[C@H]2COC(=O)CCC(C)=NOC[C@@H](O)COCc2ccco2)cc1	9.9%[8.59 µM]	·
COc1c2c(cc3c1OCO3)CCN(C)C2	17.3%[17.8 µM]	-2.5%[17.8 µM]
COC[C@@H]1CCCN1[C@@H]1C[S+](=O)([O-])N[C@@H]1COCc1ccccc1	25.4%	-6.8%
C=CCOC(=O)N[C@H](c1ccc(-c2ccccc2)cc1)[C@H](C)C=CCC(=O)OC	-3.8%[8.59 µM]	·
COc1ccc(CCNC(=O)C(=O)c2c[nH]c3ccccc23)cc1	-3.4%	3.55µM*
c1ccc(CN(CC2=NCCN2)c2ccccc2)cc1	?	-4.5%
SMILES	Marburg entry	Lassa entry
Cn1cc(C(=O)OCC2CCN(CCNS(C)(=O)=O)CC2)c2ccccc21	?	1.8%
Cc1ccc(CNc2ncnc3sc(C(=O)N4CCC(N5CCCC(O)C5)CC4)c(C)c23)o1 (stereo not given)	-17.8%	-10.6%
CCCCC/C=C\C/C=C\C/C=C\C/C=C\CCCC(=O)Nc1ccc(O)cc1	?	31.6µM*
CC(=O)OC[C@H]1O[C@@H](ON=C[C@@H](C)[C@H](OCc2ccccc2)C(C)C)[C@@H](OC(C)=O)[C@@H](OC(C)=O)[C@@H]1OC(C)=O	43.0%[8.59 µM]	·
CCc1cn([C@H]2C[C@H](O)[C@@H](CO)O2)c(=O)[nH]c1=O	-8.9%	4.8%
CC(C)C(NS(C)(=O)=O)c1nnc2n1CCN(Cc1ccc3cccnc3c1)CC2 (stereo not given)	10.5%	-9.6%

Bioassay records from PubChem BioAssay.
